The campaign covered roughly 290,000 compounds. About 3,000 (1%) were called active. This excerpt belongs to a sample that is enriched for actives. Unmarked numbers belong to inactive results. Rule as the data show it: active = inhibition mostly above about 36% (no sharp cut-off); inactive = mostly below about 34%.

One may read the inhibition as the relative decrease from the control value, in per cent.

The nature of the test: NOD1 signaling inhibitors, primary screen, cell-based, luminescence, uHTS (AID 1578).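 Also: HEK-293T reporter cells stimulated with the NOD1 agonist gamma-tri-DAP.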 The settings on record: NOD1-driven NF-kB luciferase reporter cells, at 4 µM, stronger effect = higher value. (In general: Reporter assays use an easily measured gene product as a stand-in for the process of interest.)
Regarding `C/C(CC(=O)Nc1ccc2c(c1)OCCO2)=N\NC(=O)Cc1ccc(Cl)cc1`, the inhibition is -8.8%.

Take `CCOc1ccc(C(=O)O/N=C(\N)c2ccccn2)cc1`: the inhibition was 20.4%.

As for `CN1CCN(c2ccccc2NC(=S)NC(=O)c2cc3ccccc3o2)CC1`, the inhibition was 5.8%.

In the case of `Cc1ccc(NC(=O)C2CCC(CNC(=O)[C@@H]3Cc4ccccc4CN3)CC2)cc1` (stereo not given in full), the inhibition is -2.3%.

Turning to `COc1ccc(S(=O)(=O)N2CCC(C(=O)N[C@@H](C)C(=O)NCc3cccc(OC)c3)CC2)cc1`, the inhibition is -4.9%.

As for `COc1ccc(/C=C2\Sc3ccc(C(=O)NCc4cccnc4)cc3N(C)C2=O)cc1OC`, the inhibition was 42.3% (active).

With `O=C(NCC1COc2ccccc2O1)C1CCCN(S(=O)(=O)c2cccc3cccnc23)C1` (stereo not given), the inhibition was 22.5%.

As for `Cc1cc(C)cc(NC(=O)C2C3C=CC(O3)C2C(=O)O)c1` (stereo not given), the inhibition was -15.9%.

For the compound `Clc1cccc(-c2nn3c(-c4ccncc4)nnc3s2)c1`, the inhibition is -14%.

For `CC1(C)CC(N2CCCCC2)=CC(=[N+]2CCCCC2)C1`, the inhibition is 36.9%.

Turning to `CCOc1ccccc1NC(=O)c1sc2ncn(CC(=O)N3CCOCC3)c(=O)c2c1C`, the inhibition was 1.5%.

As for `COc1ccc2[nH]c3c4c(ccc3c2c1)C(=O)C=CC4=O`, the inhibition is 51% (active).

Take `O=C(CNC(=O)c1cccs1)NCCN1CCN(Cc2ccccc2)CC1`: the inhibition is -22.6%.

Consider `CN(C(=O)CN1CCN(c2ccccc2F)CC1)C1CCCc2ccccc21` (stereo not given), for which the inhibition was -20.5%.

For `COc1ccc(NC(=O)Nc2nnc(-c3cccs3)s2)cc1`, the inhibition is -3%.

As to `CCC1=C/C(=C/c2sc3ccccc3[n+]2CC)CC(C)(C)C1`, the inhibition was -7.6%.

Turning to `O=C(Nc1ccon1)C12CC3CC(C1)CC(n1cnc([N+](=O)[O-])n1)(C3)C2`, the inhibition was -18.8%.

For the compound `Cc1[nH]c(=O)[nH]c(=O)c1S(=O)(=O)Nc1ccc(Oc2ccccc2)cc1`, the inhibition is -23.1%.

As for `CC1=Nc2cc(C(=O)NCCCOC(C)C)ccc2Sc2ccccc21`, the inhibition is 3.6%.

With `c1ccc(-c2nn3c(-c4ccccc4)nnc3s2)cc1`, the inhibition is -69.4%.

As for `COc1cc(/C=C/C(=O)c2ccc(O)cc2)ccc1OCC#N`, the inhibition is 29.2%.

With `CS(=O)(=O)N(Cc1ccc(Cl)cc1)c1ccc(C(=O)NCCC2=CCCCC2)cc1`, the inhibition was 9.1%.

In the case of `C=C1CCC[C@]2(C)C[C@H]3OC(=O)C(CN(Cc4ccc(OC)c(OC)c4)CC(C)O)[C@H]3CC12` (stereo not given in full), the inhibition is 33.5% (active).

For the compound `COc1cc(Cl)ccc1OCc1cc(C(=O)N(C)Cc2cccc3cnccc23)no1`, the inhibition was 11.4%.

As for `COc1ccc(CNC(=O)CC(C)CC2=NS(=O)(=O)c3ccccc3N2)cc1` (stereo not given), the inhibition is -5.1%.
